# Screening data: PubChem BioAssay, National Center for Advancing Translational Sciences (NCATS)
# MCF10A rereplic = inducers of DNA re-replication in MCF 10A breast cells; MCF 10A DNA re-replication, Hoechst nuclear intensity, 48 h; Potency, µM (titrated, usually from 46.1 µM), inactives show at the highest dose activity, positive = re-replication, hits mostly activators; hit rate 2.9% among 350,000; also: % of control where 0% means no effect; nearly all actives have a fitted effect of over 50% in size
# SW480 rereplic = DNA re-replication induction in SW480 cells | Potency, µM (series often up to 46.1 µM), without a hit: at the highest dose re-replication activation, hits mostly activators | AID 624297 | hit rate 1.8% among 340,000 | SW480 DNA re-replication, Hoechst DNA content imaging, 48 h; also: % of control where 0% means no effect; nearly all actives have a fitted effect of over 55% in size
#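 Quantitative HTS format with DMSO vehicle controls; 48 hr drug incubation at 37 C, then 40 min Hoechst staining and scanning imager measurement at 405 nm excitation.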
# KB-3-1 cytotox = KB-3-1 parental cell cytotoxicity; KB-3-1 viability, CellTiter-Glo ATP luminescence, 72 h; Potency, µM (doses to about 46.1 µM), hits mostly cytotoxic; hit rate 1.4% among 400,000; AID 1347075; also: % is scaled to controls: 0 for no effect and ±100 for the full control effect; nearly all actives have a fitted effect of over 60% in size
#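 KB-3-1 cells, DMEM (no phenol red) + 10% FBS; compound by pin transfer, 72 h, 37 °C. Readout: CellTiter-Glo luminescence after 10 min. Data normalized, curve-fitted.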
# HT1080 IDH1KD tx = kills HT-1080 cells with IDH1 knockdown; Potency, µM (top dose mostly 46.1 µM), for inactives: top-dose activity, negative = toxicity, hits mostly cytotoxic; hit rate 2% among 360,000; AID 686971; HT-1080 IDH1 knockdown viability, ATP luminescence, 48 h;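 also: 0% = DMSO wells and -100% = cell-free medium wells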
#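 % activity derives from luminescence (CellTiter-Glo), normalised to DMSO and no-cell wells. HT-1080-IDH1KD cells, 750/well, had 48 h compound exposure at 37 °C.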
# KB-V1 cytotox = kills drug-selected multidrug resistant KB-V1 cells; KB-V1 MDR cells viability, CellTiter-Glo, 72 h; Potency, µM (highest dose often 46.1 µM), hits mostly cytotoxic; hit rate 3.4% among 400,000; AID 1347076; also: % is scaled to controls: 0 for no effect and ±100 for the full control effect; nearly all actives have a fitted effect of over 60% in size
#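 Compound-treated KB-V1 multidrug-resistant cells, 72 h, 37 degrees C; viability by CellTiter-Glo. Fitted qHTS curves give the values.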
# HT1080NT lethal = kills 2HG-producing HT-1080-NT fibrosarcoma cells | hit rate 1.6% among 360,000 | HT-1080-NT fibrosarcoma viability, CellTiter-Glo ATP luminescence, 48 h | Potency, µM (titrated, usually from 46.1 µM), without a hit: at the highest dose activity, negative = less viability, most hits filed as cytotoxic;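 also: NT is the 2HG producing partner of a matched IDH1 knockdown line; 0% = DMSO-treated cells and -100% = media-only wells without cells; nearly all actives have a fitted effect of over 55% in size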
#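 Toxicity toward the 2HG-producing NT line was scored as %Activity, normalised to DMSO and no-cell wells, from CellTiter-Glo luminescence after 48 hours' treatment.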
# Starred values were filed as active, the others as inactive; i = inactive; ? = inconclusive; . = no result given; [ ] = dose if it differs, or a comment. Only some compounds are listed: those with a hit (about 8% of all), similar ones and a draw of the others. Calls follow the shape of the dose curve; as a rule, active = well fitted curve in the direction sought with a large enough effect; inconclusive = small, poorly fitted or top-dose-only effect, or another doubt; inactive = no such curve, though single readings can be large; an effect the other way counts as inactive or inconclusive. Potency is read from the fitted curve at half-maximal effect.
SMILES,MCF10A rereplic,SW480 rereplic,KB-3-1 cytotox,HT1080 IDH1KD tx,KB-V1 cytotox,HT1080NT lethal
O=C(Nc1ccc2oc(-c3ccccc3Cl)nc2c1)c1cncc(Br)c1,16µM*,?,?,-9%,5.2µM*,?
COCc1cc(C)nc(OCC(=O)N/N=C/c2ccc(O)cc2O)c1C#N,19%,?,i,?,i,-28%
O=C(C1CC=CCC1)N1CCC(CO)(Cc2ccc(Cl)cc2)CC1 (stereo unspecified),1%,-13%,?,2%,12µM*,-20%
COc1ccc(S(=O)(=O)N2C3CCC2CC(NC(=O)NC2CCCCC2)C3)cc1 (stereo unspecified),?,-2%,i,-7%,16µM*,7%
CN(C)C(CNC(=O)c1ccc2ccccc2c1)c1ccco1 (stereo unspecified),0%,3%,i,16%,i,4%
COc1cc2nc(/C=C/c3cc(OC)c(OC)c(OC)c3)sc2cc1SC,?,?,23µM*,?,10µM*,?
O=c1/c(=C\c2ccc(O)cc2)sc2n1C(c1ccccc1)C(c1ccccc1)=NN=2 (stereo unspecified),7.3µM*,?,?,-22%,?,-17%
Cc1nc2ccccc2n1CC(=O)NC1CCCCCC1,0%,-12%,?,?,15µM*,?
CN(C)CCOC1c2ccccc2CCc2ccc3ccccc3c21 (stereo unspecified),10%,8%,i,16µM*,?,21µM*
Cc1ccc(-c2cc(NC=O)c3ncc(-c4cccc(C(=O)N(C)C)c4)n3c2)cc1,.,.,?,?,i,?
C=CCn1c(SCC(=O)NNC(=O)Nc2ccc(C)cc2)nnc1-c1ccccc1,-2%,2%,i,15%,i,1%
COc1ccc(-c2sc(C(=O)c3ccc(Cl)cc3Cl)cc2CC(=O)O)cc1,12µM*,9%,?,?,?,?
O=C(CSCc1cccc(CSCC(=O)Nc2ccc3ccccc3c2)n1)Nc1ccc2ccccc2c1,-4%,2%,?,-19%,23µM*,-7%
COc1ccc(Cc2nc3ccc(C(=O)N4CCN(C)C(C)C4)cc3o2)cc1OC (stereo unspecified),-4%,-16%,i,-17%,?,-18%
Cc1cccc(C(=O)OCC(=O)N2CC(C)OC(C)C2)c1C (stereo unspecified),-10%,9%,i,-1%,i,-1%
COc1cc(-c2cnc3c(NC=O)cc(-c4ccccc4)cn23)cc(OC)c1OC,.,.,?,?,i,?
CCCCCCNC(=O)n1cc(F)c(=O)[nH]c1=O,21%,42%,.,.,.,.
Cc1cc(C)n2nc(SCC(=O)Nc3ccccc3C)nc2n1,1%,1%,i,28%,i,23%
CCc1cccc2c(C(=O)COC(=O)c3ccccc3)c[nH]c12,0%,-5%,i,-1%,?,0%
COCCNC(=S)NCCCNc1nc2cc3c(cc2cc1C#N)OCO3,-6%,-1%,i,1%,i,-1%
CN(C)c1ccc(NC(=O)Nc2cccc(Cl)c2)cc1,-2%,-1%,i,-10%,13µM*,?
O=C(CC1S/C(=N/N=C/c2cccs2)NC1=O)Nc1ccc(Cl)cc1 (stereo unspecified),-3%,1%,i,-8%,i,-1%
Cc1ccccc1NC(=O)NCC1CCN(c2ccc(S(=O)(=O)N3CCOCC3)cc2)CC1,0%,-119%,i,-2%,i,-16%
O=S(=O)(c1ccccc1)N1CCN(C2CCN(Cc3ccccc3)CC2)CC1,26%,?,i,-6%,i,-2%
O=c1c2ccccc2nc(-c2ccoc2)n1CCc1ccccc1,?,8%,?,-1%[9.24 µM],12µM*,-25%
SMILES,MCF10A rereplic,SW480 rereplic,KB-3-1 cytotox,HT1080 IDH1KD tx,KB-V1 cytotox,HT1080NT lethal
O=C(O)c1ccc(N/N=C/c2cn(Cc3ccc(F)cc3)c3ccccc23)cc1,?,-2%,i,-12%,i,-16%
Oc1ccc(Br)cc1/C=N/Nc1nc(N2CCCCC2)nc(N2CCOCC2)n1,12%,21µM*,?,-3%,i,-2%
O=C(c1ccc2c(c1)[nH]c(=S)n1c3ccccc3nc21)N1CCN(c2ncccn2)CC1,9.2µM*,-11%,i,-2%,i,-13%
CC(C)n1cnc2c(NCc3ccccc3)cc(N[C@H](C)CO)cc21,?,0.65µM*,?,23µM*,i,23µM*
CCCCN(C)CCNC(=O)c1cc2c(-c3cccc(OC)c3)nn(C)c2s1,?,?,i,23µM*,?,18µM*
Cc1ccc([N+](=O)[O-])cc1-c1ccc(/C=N/NC(=O)c2cc3c(ccc4ccccc43)o2)o1,-3%,-13%,i,9%,i,17%
COc1ccc(Nc2nc(Cl)nc(NCc3ccco3)n2)c(OC)c1,?,0%,i,16%,i,4%
CCc1cccc(NC(=O)CN(c2ccc(C)cc2)S(=O)(=O)c2c(C)noc2C)c1,12µM*,-37%,i,-8%,?,-21%
c1ccc(-c2nc(-c3nccc4ccccc34)oc2-c2ccccc2)cc1,?,7.3µM*,i,9%,i,0%
Cc1cccc(C)c1OCc1nnc2c3cnn(C)c3ncn12,-1%,0%,i,12%,?,14%
O=C(O)CSCC(=O)Nc1ccc(C2CCCCC2)cc1,16%,4%,i,-14%,i,-1%
CN(Cc1cccc(Cl)c1)C(=O)C1CCN(C(=O)Nc2ccccc2)CC1,10%,-4%,i,-1%,i,0%
COc1ccccc1NC(=O)C(=O)NCC1CCCN1S(=O)(=O)c1cccs1 (stereo unspecified),12%,-2%,i,9%,4.6µM*,12%
CN(C)Cc1nc2ccccc2c(=O)n1Cc1nc(-c2cccc([N+](=O)[O-])c2)cs1,14%,1%,i,?,?,-28%
Cc1ccc(P(=O)(O)c2ccc(C)cc2)cc1,54%,21%,i,-3%,i,-6%
Oc1ccccc1CNc1ccc(Br)cn1,?,0%,i,12µM*,i,10µM*
Cc1ccccc1NC(=O)c1nc(-c2ccncc2)no1,.,.,i,.,i,.
O=C1Cc2c([nH]c3ccc([N+](=O)[O-])cc23)-c2ccccc2N1,?,?,0.82µM*,2.1µM*,?,-10%
Cc1nc2c(sc3nc(N4CCOCC4)c4c(c32)CC(C)(C)OC4)c(-c2ccc(Cl)cc2)c1C(=O)O,0.46µM*,5.2µM*,?,-21%,i,-2%
